PubChem BioAssay
Active and inactive are the calls of the source.

Key:
[1] = test system: Plasmodium falciparum Sir2 (PF13_0152, Sir2A); test: Plasmodium falciparum Sir2A binding compounds – biochemical, small-molecule microarray, 635 nm fluorescence, primary screen (AID 1098); conditions: fluorescence 635 nm, higher = more signal;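 note: score merges spot fluorescence intensity with its signal-to-noise ratio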
[2] = probe aDKK1 binding to arrayed compounds – biochemical, biotinylated probe, 635/667 nm fluorescence, primary screen (AID 1099); conditions: small-molecule microarray, higher = more signal;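 note: score merges 667nm spot fluorescence with signal to noise across triplicate slides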
[3] = probe aCHRDL2 binding to arrayed compounds – biochemical, biotinylated probe, 635/667 nm fluorescence, primary screen (AID 1100); conditions: small-molecule microarray, higher = more signal
[4] = change in splice reporter luminescence, either direction, cell-based, HEK293, spliceosome inhibition project, primary screen (AID 1101); conditions: HEK293 splicing luciferase reporter, 24 h, higher = more signal, called active from +8 up or from −8 down;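 note: HEK293 cells carrying a splicing-competent luciferase reporter gene; test concentration not given here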
[5] = biological target: Fibroblast growth factor 10 (Homo sapiens) (UniProt O15520); test: compounds binding fibroblast growth factor 10 – biochemical, small-molecule microarray, 635 nm fluorescence, primary screen (AID 1102); conditions: FGF10 binding, fluorescence 635 nm, higher = more signal
[6] = test system: glycogen synthase kinase-3 (GSK3A per assay name; protocol says GSK3B); test: compounds binding glycogen synthase kinase-3 – biochemical, small-molecule microarray, 635 nm fluorescence, GSK3A, primary screen (AID 1103); conditions: fluorescence 635 nm, higher = more signal; note: the record names both GSK3A and GSK3B
[7] = biological target: Epidermal growth factor receptor (Homo sapiens) (UniProt P00533); test: compounds binding epidermal growth factor receptor – biochemical, small-molecule microarray, 635 nm fluorescence, primary screen (AID 1104); conditions: EGFR binding, higher = more signal;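 note: score merges 667 nm emission intensity with spot signal to noise over triplicate slides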
[8] = biological target: Follistatin-related protein 3 (Homo sapiens) (UniProt O95633); test: compounds binding follistatin-related protein 3 – biochemical, small-molecule microarray, 635 nm fluorescence, primary screen (AID 1105); conditions: FSTL3 binding, higher = more signal;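 note: score merges emission near 667 nm and signal to noise per printed spot across three slides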
[9] = biological target: Dickkopf-related protein 1 (Homo sapiens) (UniProt O94907); test: small molecules binding DKK1 protein – biochemical, small-molecule microarray, 635 nm fluorescence scan, primary screen (AID 1106); conditions: higher = more signal;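 note: score merges emission near 667 nm with signal to noise over three replicate slides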
[10] = test system: Inhibin beta A chain (activin A); test: small molecules binding activin A – biochemical, small-molecule microarray, 635 nm fluorescence scan, primary screen (AID 1107); conditions: INHBA, higher = more signal;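 note: mouse activin A protein probed at 4.33 µg/mL on printed slides; score merges bound-protein fluorescence near 667 nm with spot signal-to-noise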
[11] = test system: Human papillomavirus type 1a protein E7 (residues 44-93); test: small molecules binding HPV E7 44-93 – biochemical, small-molecule microarray, residues 44-93, 635 nm fluorescence, primary screen (AID 1108); conditions: fluorescence 635 nm, higher = more signal;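 note: E7 fragment applied at 1 µg/mL in TBST for 1 h at 4 C; score combines spot fluorescence with its signal to noise ratio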
[12] = hepatitis C replication reporter changes, two-sided – Huh7 cells, luciferase reporter, HCV replication inhibitor project, primary screen (AID 1109); conditions: Huh7 HCV replicon luciferase reporter, 48 h; higher = more signal;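 note: huh7 hepatoma cells harbouring a luciferase neomycin HCV replicon reporter; luciferase luminescence as measure of HCV replicon replication; test concentration not given here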
[13] = biological target: Left-right determination factor 2 (Homo sapiens) (UniProt O00292); test: small molecules binding LEFTY2 protein – biochemical, small-molecule microarray, 635 nm fluorescence scan, primary screen (AID 1110); conditions: higher = more signal
[14] = biological target: Calmodulin-1 (Homo sapiens) (UniProt P0DP23); test: small molecules binding calmodulin-1 with EGTA – biochemical, small-molecule microarray, Cy5-labelled CALM1, profiling panel (AID 1111); conditions: Cy5-CALM1 binding fluorescence, higher = more signal;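 note: labelled calmodulin applied in Tris saline Tween buffer holding calcium plus EGTA and DTT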
[15] = biological target: Calmodulin-1 (Homo sapiens) (UniProt P0DP23); test: small molecules binding Ca-loaded calmodulin-1 – biochemical, small-molecule microarray, Cy5-labelled CALM1, plus calcium, artefact control for SMM control-protein annotation, profiling panel (AID 1112); conditions: Cy5-CALM1 binding fluorescence, higher = more signal;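 note: score merges spot fluorescence with signal to noise from triplicate slides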
[16] = probe aWnt5a binding to arrayed compounds – biochemical, biotinylated probe, 635/667 nm fluorescence, primary screen (AID 1113); conditions: small-molecule microarray, higher = more signal;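 note: score merges 667 nm fluorescence intensity with signal-to-noise per printed feature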
[17] = probe aShh binding to arrayed compounds – biochemical, biotinylated probe, 635/667 nm fluorescence, primary screen (AID 1114); conditions: small-molecule microarray, higher = more signal;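 note: probe is biotin-labelled aShh protein from a stem cell growth factor screen; measures binding of labelled protein to compounds printed on the slide; score merges feature fluorescence at 667 nm with signal-to-noise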
[18] = probe aNog binding to arrayed compounds – biochemical, biotinylated probe, 635/667 nm fluorescence, primary screen (AID 1115); conditions: small-molecule microarray, higher = more signal;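 note: probe is biotinylated aNog protein used at 0.15 µg/mL for 1 h at 4 C; z-score combines 667 nm fluorescence of each spot with its signal to noise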
[19] = biological target: Torsin-1A-interacting protein 1 (Homo sapiens) (UniProt Q5JTV8); test: compound microarray binding of lysate hLAP1 – cell lysate, small-molecule microarray, COS7 lysate, 635/667 nm fluorescence, primary screen (AID 1116); conditions: 635 nm fluorescence, higher = more signal
[20] = biological target: Alpha-bungarotoxin (Bungarus multicinctus) (UniProt P60615); test: compounds binding labelled alpha-BTX control protein – biochemical, small-molecule microarray, Alexa647 label, 635/667 nm fluorescence, artefact control for SMM control protein annotation, profiling panel (AID 1117); conditions: alpha-BTX-A647 binding fluorescence, higher = more signal
Chain of Alpha-bungarotoxin (Bungarus multicinctus) (P60615 whole entry, looked up): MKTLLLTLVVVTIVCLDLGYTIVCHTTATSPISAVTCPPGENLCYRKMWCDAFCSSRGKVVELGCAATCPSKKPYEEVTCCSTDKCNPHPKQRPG

Chain of Fibroblast growth factor 10 (Homo sapiens) (O15520 whole entry, looked up): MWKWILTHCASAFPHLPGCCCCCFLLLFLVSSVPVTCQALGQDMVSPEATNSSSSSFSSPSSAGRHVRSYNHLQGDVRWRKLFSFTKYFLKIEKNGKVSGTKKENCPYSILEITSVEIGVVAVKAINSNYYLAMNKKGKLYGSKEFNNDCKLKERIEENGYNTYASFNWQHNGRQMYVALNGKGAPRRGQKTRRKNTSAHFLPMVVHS
Chain of Epidermal growth factor receptor (Homo sapiens) (P00533 whole entry, looked up): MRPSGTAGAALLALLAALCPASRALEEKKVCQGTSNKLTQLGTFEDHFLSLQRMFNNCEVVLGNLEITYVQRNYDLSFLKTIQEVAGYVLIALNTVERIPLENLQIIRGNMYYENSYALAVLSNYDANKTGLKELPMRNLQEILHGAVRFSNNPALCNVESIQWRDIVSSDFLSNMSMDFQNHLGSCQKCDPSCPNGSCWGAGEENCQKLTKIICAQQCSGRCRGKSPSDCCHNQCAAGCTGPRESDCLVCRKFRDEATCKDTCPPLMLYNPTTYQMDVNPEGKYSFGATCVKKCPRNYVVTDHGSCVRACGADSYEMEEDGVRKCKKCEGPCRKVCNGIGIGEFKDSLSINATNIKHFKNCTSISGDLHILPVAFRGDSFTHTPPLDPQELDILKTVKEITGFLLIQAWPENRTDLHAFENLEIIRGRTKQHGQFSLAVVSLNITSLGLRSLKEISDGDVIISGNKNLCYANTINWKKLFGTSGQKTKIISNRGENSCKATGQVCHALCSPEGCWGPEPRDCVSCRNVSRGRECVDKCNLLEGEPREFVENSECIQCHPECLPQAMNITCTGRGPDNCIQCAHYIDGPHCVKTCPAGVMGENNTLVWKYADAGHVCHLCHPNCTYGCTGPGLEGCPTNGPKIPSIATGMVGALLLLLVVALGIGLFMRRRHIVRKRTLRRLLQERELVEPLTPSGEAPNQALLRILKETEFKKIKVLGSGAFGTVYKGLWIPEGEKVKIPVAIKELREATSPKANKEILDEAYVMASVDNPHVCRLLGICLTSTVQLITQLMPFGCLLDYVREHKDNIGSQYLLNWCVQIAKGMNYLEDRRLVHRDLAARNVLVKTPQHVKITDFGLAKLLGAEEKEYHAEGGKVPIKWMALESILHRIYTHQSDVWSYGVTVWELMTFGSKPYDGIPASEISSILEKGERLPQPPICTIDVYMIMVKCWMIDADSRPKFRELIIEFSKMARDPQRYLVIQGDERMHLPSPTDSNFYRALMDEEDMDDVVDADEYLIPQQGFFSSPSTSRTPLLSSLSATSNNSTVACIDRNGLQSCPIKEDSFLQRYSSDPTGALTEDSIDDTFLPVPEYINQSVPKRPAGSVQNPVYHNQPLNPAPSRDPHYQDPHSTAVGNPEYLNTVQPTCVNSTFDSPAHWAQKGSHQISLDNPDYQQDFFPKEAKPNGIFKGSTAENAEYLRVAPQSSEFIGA
Chain of Left-right determination factor 2 (Homo sapiens) (O00292 whole entry, looked up): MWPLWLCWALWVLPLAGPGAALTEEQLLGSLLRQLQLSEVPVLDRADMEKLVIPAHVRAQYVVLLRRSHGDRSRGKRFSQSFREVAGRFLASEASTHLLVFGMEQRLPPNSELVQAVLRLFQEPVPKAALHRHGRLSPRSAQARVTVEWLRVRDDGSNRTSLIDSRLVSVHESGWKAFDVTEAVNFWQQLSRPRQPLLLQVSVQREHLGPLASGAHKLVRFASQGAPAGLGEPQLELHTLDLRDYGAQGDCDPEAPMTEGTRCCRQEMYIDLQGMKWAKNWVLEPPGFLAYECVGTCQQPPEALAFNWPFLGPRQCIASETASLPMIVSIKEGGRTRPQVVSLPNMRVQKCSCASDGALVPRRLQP
Chain of Follistatin-related protein 3 (Homo sapiens) (O95633 whole entry, looked up): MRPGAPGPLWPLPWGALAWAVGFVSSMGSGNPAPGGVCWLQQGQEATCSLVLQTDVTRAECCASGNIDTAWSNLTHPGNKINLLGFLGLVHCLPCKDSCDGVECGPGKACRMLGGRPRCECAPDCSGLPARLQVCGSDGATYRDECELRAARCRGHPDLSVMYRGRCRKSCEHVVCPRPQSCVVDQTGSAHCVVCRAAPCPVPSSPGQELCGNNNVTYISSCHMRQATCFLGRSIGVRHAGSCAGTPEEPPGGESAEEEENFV
Chain of Dickkopf-related protein 1 (Homo sapiens) (O94907 whole entry, looked up): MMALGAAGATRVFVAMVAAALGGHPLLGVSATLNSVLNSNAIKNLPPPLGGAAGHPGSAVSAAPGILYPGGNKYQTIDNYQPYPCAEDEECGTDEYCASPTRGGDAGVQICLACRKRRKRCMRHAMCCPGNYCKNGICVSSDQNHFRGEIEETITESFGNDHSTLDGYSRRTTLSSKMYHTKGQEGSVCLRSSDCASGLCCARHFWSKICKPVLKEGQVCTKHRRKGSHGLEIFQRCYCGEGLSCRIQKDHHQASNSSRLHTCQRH
Chain of Torsin-1A-interacting protein 1 (Homo sapiens) (Q5JTV8 whole entry, looked up): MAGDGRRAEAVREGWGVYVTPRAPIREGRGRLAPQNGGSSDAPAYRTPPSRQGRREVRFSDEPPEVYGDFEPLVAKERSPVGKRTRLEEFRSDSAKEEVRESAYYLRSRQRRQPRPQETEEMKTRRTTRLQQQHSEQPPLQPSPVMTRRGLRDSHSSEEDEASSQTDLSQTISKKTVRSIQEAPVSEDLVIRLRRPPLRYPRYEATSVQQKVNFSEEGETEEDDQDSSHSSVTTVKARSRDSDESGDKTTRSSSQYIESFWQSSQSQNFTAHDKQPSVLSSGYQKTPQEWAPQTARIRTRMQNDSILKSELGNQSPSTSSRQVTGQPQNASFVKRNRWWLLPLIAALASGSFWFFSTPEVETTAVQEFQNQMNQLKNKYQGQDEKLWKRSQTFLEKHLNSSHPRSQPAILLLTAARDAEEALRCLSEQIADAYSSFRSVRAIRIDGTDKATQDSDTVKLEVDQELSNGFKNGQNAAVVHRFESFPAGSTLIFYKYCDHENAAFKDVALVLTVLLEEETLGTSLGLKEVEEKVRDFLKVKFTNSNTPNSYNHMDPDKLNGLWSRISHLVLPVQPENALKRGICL

| Structure (SMILES) | composite z-score [1] | composite z-score [2] | composite z-score [3] | z-score [4] | composite z-score [5] | composite z-score [6] | composite z-score [7] | composite z-score [8] | composite z-score [9] | composite z-score [10] | composite z-score [11] | z-score [12] | composite z-score [13] | composite z-score [14] | composite z-score [15] | composite z-score [16] | composite z-score [17] | composite z-score [18] | composite z-score [19] | composite z-score [20] |
| --- | --- | --- | --- | --- | --- | --- | --- | --- | --- | --- | --- | --- | --- | --- | --- | --- | --- | --- | --- | --- |
| CC(C)[C@H]1NC(=O)[C@@]23C(=O)N[C@@H](Cc4ccccc4)C2[C@H](C)[C@@]2(C)O[C@H]2C3/C=C/C/C=C\CNC(=O)[C@H](Cc2ccccc2)NC1=O (stereo not given in full) | 0.205 | -0.38 | -0.481 | 0.0723 (inactive) | 1.37 | 1.08 | 0.512 | 1.44 | 0.336 | 1.12 | 1.33 | -0.26 | 0.736 | -0.28 | -0.584 | -0.158 | -0.0553 | -0.505 | 0.512 | 0.807 |
| O=C1O[C@H](c2ccccc2)[C@H](c2ccccc2)N2[C@H]1[C@@H](C(=O)N1CCCCCCC1)[C@]1(C(=O)Nc3ccc(C#CC4(O)CCCCCC4)cc31)[C@H]2c1ccccc1OCCO | 2.09 | 3.17 | 1.7 | -0.0867 (inactive) | 1.56 | 1.48 | 1.96 | 1.77 | 2.77 | 1.69 | 1.59 | -1.88 | 1.78 | 3.09 | 1.81 | 1.53 | 1.92 | 3.25 | 5.71 | 4.23 |
| C=C(/C(=C/C[C@@H](OC(C)=O)c1ccc(OCCO)cc1)c1cc(C(=O)OC)ccc1OC)C(C)C | 1.28 | 0.0968 | 0.0396 | 0.0641 (inactive) | 1.08 | 0.263 | -0.461 | 0.231 | 0.328 | 0.59 | -0.544 | -0.161 | 0.354 | 0.0164 | -0.258 | -0.181 | -0.0769 | -0.237 | 0.651 | 1.31 |
| O=C1OCC=C[C@H]2OC34C=CCN(c5ccc6ccccc6c5)C(=O)[C@H]3N(CCCCCO)C(=O)[C@@H]4[C@@H]12 (stereo not given in full) | 1.88 | 0.07 | 0.878 | -0.57 (inactive) | -1.17 | -1.55 | -1.44 | -1.56 | -1.41 | -0.255 | 0.203 | -0.078 | -2.05 | -0.402 | 0.239 | -0.098 | 0.151 | 0.244 | 1.35 | -0.0602 |
| C=CCN1C(=O)[C@]2(O[C@H](CCO)[C@@H]([Si](C)(C)c3ccc(OC)cc3)[C@@H]2C)c2cc(NC(=O)c3ccc(OC)cc3)ccc21 | 0.527 | -0.19 | -0.525 | -2.1 (inactive) | 0.468 | 0.448 | 0.484 | 1.23 | 0.682 | 0.982 | 1.12 | -5.1 | 0.391 | 0.0503 | 0.631 | -0.102 | -0.0553 | -0.0184 | 0.336 | 0.732 |
